Results reported in PubChem BioAssay AID845 (Columbia University Molecular Screening Center, 2007).
Hit rate of the full screen: of about 94,000 compounds, about 390 (0.41%) were called active. The sample holds actives, similar compounds and a random draw of the others, so the mix is not that of the screen. Values without a mark were called inactive.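 The calls were made as follows: active = cell count reduction more than 3 SD above the screen-wide mean (cut at about 70% in these data); inactive = the rest.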

Experiment: HUVEC cell count loss after compound exposure – imaging, Hoechst nuclear count, IL-1B stimulus, cytotoxicity control for IL-1B NFkB translocation project, primary screen (AID 845);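 also: normalized per plate to untreated control cells as the no-loss baseline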
Settings: IL-1B stimulated, at 2 µM, active compounds read high

| SMILES | cell count reduction |
| --- | --- |
| CCOC(=O)c1c(NC(=O)CSc2nnc(C)c(=O)[nH]2)sc2c1CCC2 | -24.4% |
| COc1cc(C)nc(N2CCCC(C(=O)NCC(C)C)C2)n1 (stereo not given) | -46.9% |
| O=[N+]([O-])c1ccccc1/C=N/n1c(COc2ccccc2)n[nH]c1=S | -18.2% |
| Cc1cccc(N(CC(=O)N2CCOCC2)S(C)(=O)=O)c1 | -61.2% |
| COc1ccc(C)cc1S(=O)(=O)Nc1cccc(Cl)c1Cl | 6.2% |
| O=C(Cc1ccccc1)Nc1c(C(=O)N2CCCCCC2)cnn1-c1ccccc1 | -8.3% |
| Cc1ccc(OCC(=O)N2CCN(C(=O)c3cccnc3)CC2)cc1 | -38.8% |
| O=c1[nH]c(SCc2ccccc2)nnc1-c1ccccc1 | -19.8% |
| COc1cc(OC)nc(NC(=O)CCl)n1 | -85.3% |
| O=C(NCC(=O)N(Cc1cccs1)C(C(=O)NC1CCCCC1)c1ccco1)c1cccs1 (stereo not given) | 24.1% |
| NC(=O)CSc1oc(-c2cccs2)nc1S(=O)(=O)c1ccccc1 | 72.9% (active) |
| CCN(CC)C(=O)CSc1nnc(CNc2ccc(F)cc2)n1Cc1ccco1 | -17.8% |
| O=c1c2ccccc2nc2n1C(CSc1ccc(F)cc1)CN2 (stereo not given) | -9.2% |
| Cc1cc(C)c(OCC(=O)N/N=C/c2ccco2)c(C)c1 | 19.3% |
| CCCc1ccc(OCC(=O)NNC(=S)NC(=O)c2ccco2)cc1 | -2.4% |
| Cc1c(C(=O)NCc2ccccc2)cnn1-c1ccccc1 | -8.5% |
| N#CC1=C(SCc2ccc(C#N)cc2)N=C(N)C(c2nc(-c3ccccc3)cs2)C12CCCCC2 (stereo not given) | 25.2% |
| COc1ccc(S(=O)(=O)Nc2ccc3c(c2)OCO3)cc1Cl | 81.3% (active) |
| CCCNC(=O)N1CCN(C(=O)NCCC)CC1 | 4.6% |
| N=c1oc2ccccc2cc1C(=O)N/N=C/c1ccccc1 | 23.4% |
| COc1ccc(/C=C(/NC(=O)c2ccc(C)cc2)c2nc3ccccc3[nH]2)cc1OC | -9.1% |
| O=C(NCCN1CCN(Cc2ccccc2)CC1)c1cc2c(=O)[nH]c3ccccc3c2s1 | 26.5% |
| Cc1ccc(NC(=S)NC(=O)c2ccc(-c3ccccc3)cc2)cc1 | -7.3% |
| CCCCOC(=O)Nc1sc2nc(C)cc(C)c2c1-n1cccc1 | -2.8% |
| O=C(Nc1nnc(SCc2ccccc2)s1)c1ccco1 | -6.4% |
